“And” between values parts separate entries of the source, which are not always exact repeats. Identical values can stand only once. The source holds several records for some structures; these can differ, active in one and inactive in another. The source made the active and inactive calls. The calls were made as follows: active = hit-call score of the fitted dose curve at least 0.9, where 1 is the maximum; inactive = score below 0.9.
Key:
[1] = ATG_E_Box_CIS: Attagene CIS-FACTORIAL HepG2 Assay for human Enhancer Box (E-box) (AID 2282936); conditions: HepG2 E-box cis-reporter transcription, actives raise or lower the signal
Outline: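 Fluorescent reporter fragments separated by capillary electrophoresis gave the signal; mRNA came from HepG2 cells transfected with cis-element reporters and treated 24 h. Curves fitted bidirectionally relative to DMSO controls.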

[2] = ATG_M_61_CIS: Attagene CIS-FACTORIAL HepG2 Assay for M61 Transcription Factor (Internal Marker) (AID 2282937); conditions: HepG2 Attagene CIS-FACTORIAL M61 internal marker reporter; actives raise or lower the signal
Outline: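 HepG2 cells transiently transfected with multiplexed cis-promoter reporter units reporting endogenous transcription factor activity, measured 24 h after dosing. Reporter mRNA quantified by RT-PCR and capillary electrophoresis; bidirectional fit against DMSO baseline.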

[3] = ATG_EGR_CIS: Attagene CIS-FACTORIAL HepG2 Assay for human Early Growth Response 1 (EGR1) (AID 2282938); conditions: HepG2 Attagene CIS-FACTORIAL EGR reporter mRNA; actives raise or lower the signal
Outline: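 HepG2 cells transiently transfected with cis-element-driven multiplexed reporter units, dosed for 24 h. EGR1-element reporter mRNA quantified by RT-PCR, 6-FAM labelling, HpaI digestion and capillary electrophoresis; bidirectional fit versus DMSO.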

[4] = ATG_M_19_CIS: Attagene CIS-FACTORIAL HepG2 Assay for M19 Transcription Factor (Internal Marker) (AID 2282939); conditions: HepG2 Attagene CIS-FACTORIAL M19 internal marker reporter; actives raise or lower the signal
Outline: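 HepG2, MRTU transient transfection, 24 h dosing. Total RNA → RT-PCR → 6-FAM primer extension → HpaI digest → CE fluorescence. Bidirectional curve fit, DMSO negative control.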

[5] = ATG_ERE_CIS: Attagene CIS-FACTORIAL HepG2 Assay for Estrogen Response Element (ERE) (AID 2282940); conditions: HepG2 ERE cis-reporter, Attagene RNA transcript; actives raise or lower the signal
Outline: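 After a 24 h chemical treatment, RNA from reporter-transfected HepG2 cells is reverse-transcribed, PCR-amplified and fluorescently labelled. Fragments separated by capillary electrophoresis give reporter signal; DMSO serves as negative control.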

[6] = ATG_Ets_CIS: Attagene CIS-FACTORIAL HepG2 Assay for human Erythroblast Transformation Specific (ETS) (AID 2282941); conditions: HepG2 ETS cis-reporter transcription, actives raise or lower the signal
Outline: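 Cis-regulated reporter mRNA induction in HepG2 (transient transfection), 24 h exposure, RT-PCR plus capillary electrophoresis detection; DMSO serves as negative control and baseline.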

[7] = target: Hepatocyte nuclear factor 3-beta (Homo sapiens) (UniProt Q9Y261); assay: ATG_FoxA2_CIS: Attagene CIS-FACTORIAL HepG2 Assay for human Forkhead box A2 (FOXA2) (AID 2282942); conditions: HepG2 cis-reporter transcription factor activity, 24 h; actives raise or lower the signal
Chain of Hepatocyte nuclear factor 3-beta (Homo sapiens) (Q9Y261 whole entry, looked up): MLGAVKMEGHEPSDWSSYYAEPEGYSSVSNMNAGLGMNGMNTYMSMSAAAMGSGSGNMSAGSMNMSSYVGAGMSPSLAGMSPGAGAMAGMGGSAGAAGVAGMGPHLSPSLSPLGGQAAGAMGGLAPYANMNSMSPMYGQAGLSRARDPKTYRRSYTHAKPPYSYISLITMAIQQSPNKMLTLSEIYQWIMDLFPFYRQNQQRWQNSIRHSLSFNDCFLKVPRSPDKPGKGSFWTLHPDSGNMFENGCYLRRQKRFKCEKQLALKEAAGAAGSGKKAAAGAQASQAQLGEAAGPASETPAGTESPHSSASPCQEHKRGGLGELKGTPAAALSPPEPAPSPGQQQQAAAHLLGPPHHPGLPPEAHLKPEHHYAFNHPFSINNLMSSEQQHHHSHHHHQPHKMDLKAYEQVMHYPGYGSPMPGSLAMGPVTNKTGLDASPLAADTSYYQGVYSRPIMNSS
Outline: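 HepG2 transiently transfected with a multiplexed cis-promoter reporter library read endogenous FOXA2 activity. After 24 h compound exposure, reporter mRNA was quantified by RT-PCR, HpaI digestion and capillary electrophoresis. Bidirectional fit against DMSO.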

[8] = ATG_FoxO_CIS: Attagene CIS-FACTORIAL HepG2 Assay for human Forkhead box O (FoxO) (AID 2282943); conditions: HepG2 Attagene cis-reporter, FoxO element, mRNA; actives raise or lower the signal
Outline: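 HepG2, transient MRTU transfection (cis element, endogenous TFs). Dose 24 h. TriZol RNA → oligo(dT) RT → PCR → 6-FAM primer extension → HpaI cut → CE. Gain/loss vs DMSO.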

[9] = ATG_GATA_CIS: Attagene CIS-FACTORIAL HepG2 Assay for human GATA Binding Protein (AID 2282944); conditions: HepG2 GATA cis-element reporter, Attagene multiplex mRNA; actives raise or lower the signal
Outline: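 Cells: HepG2, transiently transfected with cis-regulated reporter transcription units. Exposure: 24 h. Detection: RT-PCR plus capillary electrophoresis of FAM-labeled fragments. Analysis: bidirectional, DMSO as baseline.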

[10] = ATG_GLI_CIS: Attagene CIS-FACTORIAL HepG2 Assay for human Zinc Finger Protein GLI1 (AID 2282945); conditions: HepG2, Attagene cis-factorial reporter mRNA, GLI element; actives raise or lower the signal
Outline: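 Bidirectional curve fits relative to DMSO, using reporter mRNA levels from RT-PCR plus capillary electrophoresis. Cells were HepG2 transiently carrying cis-regulated reporter constructs, harvested 24 h after dosing.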

Measured: AC50

CC(C)(O)c1ccc(CNC(=O)c2cccnc2Oc2ccc3nonc3c2)cc1
inactive: all assays above

COc1cccc([C@H](O)C2CCN(CCc3ccc(F)cc3)CC2)c1OC
active: [1] 100 µM
inactive: all other assays above

O=C(OCCCCCCOC(=O)c1ccccc1)c1ccccc1
inactive: all assays above

CN(C)c1ccc(C(=C2C=CC(=[N+](C)C)C=C2)c2ccc(N(C)C)cc2)cc1
active: [1] 2.88 µM | [3] 2.23 µM | [5] 1.01 µM
inactive: all other assays above

CCCCCCCCCCCO
inactive: all assays above

OC12N=C(c3ccccc3)SC1Cc1cc(Cl)ccc12 (configuration not stated)
active: [5] 1.16 µM
inactive: all other assays above

CCCCCCCC[Si](OCC)(OCC)OCC
inactive: [1] | [2] | [3] | [4] | [6] | [7] | [8] | [9] | [10]
active: [1] 48.4 µM | [6] 100 µM and 75.6 µM | [10] 162 µM

OCCO
inactive: all assays above

C[C@]12CC[C@@H]3c4ccc(O)cc4CC[C@H]3[C@@H]1CC[C@H]2O
active: [1] 19.8 µM | [3] 42 µM
inactive: [1] | [2] | [3] | [4] | [6] | [7] | [8] | [9] | [10]

CC(=O)N1CCN(c2ccc(OC[C@H]3CO[C@](Cn4ccnc4)(c4ccc(Cl)cc4Cl)O3)cc2)CC1
active: [1] 54.6 µM | [3] 11.6 µM
inactive: all other assays above

CCCCCCCCOc1ccc(C(=O)c2ccccc2)c(O)c1
inactive: all assays above

CCN(CC)C(=O)c1cc(S(=O)(=O)Cc2ccccc2)c(N2CCC(c3ccccc3)CC2)cc1N(CC)CCN(C)C
inactive: all assays above

Oc1ccc2ccccc2c1
active: [1] 8.89 µM
inactive: [1] | [2] | [3] | [4] | [6] | [7] | [8] | [9] | [10]

CC(C)(C)c1cc(/C=C2\SC(N)=NC2=O)cc(C(C)(C)C)c1O
active: [3] 8.13 µM
inactive: all other assays above

CCCCCc1ccc(N)cc1
inactive: [1] | [2] | [3] | [4] | [6] | [7] | [8] | [9] | [10]
active: [1] 5.55 µM and 4.89 µM | [5] 15.1 µM [middle of 4 runs]

O=C(O)Cn1c(=O)n(Cc2ccc(Br)cc2F)c(=O)c2ccc(Cl)cc21
inactive: all assays above

CC1=CC(=O)/C(=C(/C)O)C(=O)O1
inactive: all assays above

CCCOC(=O)c1cc(O)c(O)c(O)c1
active: [5] 12.4 µM
inactive: all other assays above

CCCCOC(=O)c1ccc(O)cc1
active: [1] 138 µM | [3] 97.1 µM | [6] 157 µM | [9] 164 µM | [10] 125 µM
inactive: [1] | [2] | [3] | [4] | [6] | [7] | [8] | [9] | [10]

Cc1cc(F)ccc1-c1cc(N2CC[C@@H](O)[C@H]2CO)ncc1N(C)C(=O)C(C)(C)c1cc(C(F)(F)F)cc(C(F)(F)F)c1
inactive: all assays above

CN(C[C@@H](CC[N+]12CCC(C3CCCCC3)(CC1)CC2)c1ccc(Cl)c(Cl)c1)C(=O)c1cc(C(F)(F)F)cc(C(F)(F)F)c1
inactive: all assays above

Cc1cn([C@H]2C[C@H](N=[N+]=[N-])[C@@H](CO)O2)c(=O)[nH]c1=O
inactive: all assays above

Cc1cccc2ccccc12
active: [5] 76.8 µM
inactive: [1] | [2] | [3] | [4] | [5] | [6] | [7] | [8] | [9] | [10]

CC[C@H](NC(=O)c1cc(F)ccc1NS(=O)(=O)c1cccc2cccnc12)c1ccccc1
inactive: all assays above

CN(C)C(=O)C1(N2CCCCC2)CCN(CC[C@@]2(c3ccc(Cl)c(Cl)c3)CN(C(=O)c3ccccc3)CCO2)CC1
inactive: all assays above

NC(=O)c1nc(-c2cccc(-c3cc(F)ccc3OCC(F)(F)C(F)(F)F)c2)n[nH]1
active: [3] 40.2 µM
inactive: all other assays above

Clc1ccccc1C(c1ccccc1)(c1ccccc1)n1ccnc1
active: [3] 8.64 µM | [5] 0.438 µM | [9] 15.6 µM
inactive: all other assays above

CCN(Cc1cccc(S(=O)(=O)O)c1)c1ccc(C(=C2C=CC(=[N+](CC)Cc3cccc(S(=O)(=O)O)c3)C=C2)c2ccccc2S(=O)(=O)[O-])cc1
inactive: all assays above

Clc1cc(Cl)c2c(c1)N=C1CCCCCN1C2
active: [1] 50 µM
inactive: all other assays above

O=C(Nc1ccc(Cl)cc1)Nc1ccc(Cl)c(Cl)c1
inactive: all assays above

CN1C(=O)N(c2ccccc2Br)Cc2cnc(Nc3ccc4c(c3)OCC(CO)O4)nc21 (configuration not stated)
active: [3] 12.2 µM
inactive: all other assays above

Cc1cc2c(cc1C(F)(F)F)N(C(=O)Nc1ccc(Oc3cccnc3C)nc1)CC2
inactive: all assays above

CCOC(=O)O[C@H](C)OC(=O)c1ccc2c(c1)cc(C(=O)NC1CCN(C(C)C)CC1)n2Cc1cc(-c2ccc(Cl)s2)on1
active: [5] 33 µM
inactive: all other assays above

c1ccc2ccccc2c1
inactive: all assays above

O=C1CCC(C2CCCCC2)CC1
active: [1] 185 µM | [3] 130 µM | [6] 131 µM | [9] 187 µM
inactive: [1] | [2] | [3] | [4] | [6] | [7] | [8] | [9] | [10]

NCc1cccc(C2CCN(C(=O)c3ccc(C#Cc4ccccc4F)o3)CC2)c1
active: [3] 11 µM | [5] 2.81 µM
inactive: all other assays above

CCCCCCCCCCCCO
inactive: all assays above

From PubChem BioAssay (EPA / NIEHS)
